# Data taken from the supplement of paper PMC3334620.
# Over roughly 33,000 sequences, “E-score (-0.5 to 0.5)” has its median near -0.01; the highest 2% begin near 0.26. Shown is part of a subset that was picked to be rich in the highest values.
# Biological target: Ste12 (UniProt P13574)
# Assay: PBM E-score (8-mer binding enrichment) (E-score (-0.5 to 0.5)); higher = stronger / more preferred TF binding
# Conditions: protein concentration: 200 nM; construct: GST-DNA-binding domain
# In short: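 Yeast transcription factors carrying a GST tag, as full-length proteins or DNA-binding domains, were produced by PURExpress in vitro transcription/translation. About 100-200 nM protein was applied to universal all-10-mer Agilent arrays, double-stranded by primer extension on fresh or once-stripped slides. Bound protein was detected with fluorescent anti-GST, and scans were normalised with masliner. The Universal PBM Analysis Suite gave each ungapped eight-base word, pooled with its reverse complement, an E-score, a modified Wilcoxon-Mann-Whitney statistic.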
# UniProt P13574, sequence (P13574 whole entry): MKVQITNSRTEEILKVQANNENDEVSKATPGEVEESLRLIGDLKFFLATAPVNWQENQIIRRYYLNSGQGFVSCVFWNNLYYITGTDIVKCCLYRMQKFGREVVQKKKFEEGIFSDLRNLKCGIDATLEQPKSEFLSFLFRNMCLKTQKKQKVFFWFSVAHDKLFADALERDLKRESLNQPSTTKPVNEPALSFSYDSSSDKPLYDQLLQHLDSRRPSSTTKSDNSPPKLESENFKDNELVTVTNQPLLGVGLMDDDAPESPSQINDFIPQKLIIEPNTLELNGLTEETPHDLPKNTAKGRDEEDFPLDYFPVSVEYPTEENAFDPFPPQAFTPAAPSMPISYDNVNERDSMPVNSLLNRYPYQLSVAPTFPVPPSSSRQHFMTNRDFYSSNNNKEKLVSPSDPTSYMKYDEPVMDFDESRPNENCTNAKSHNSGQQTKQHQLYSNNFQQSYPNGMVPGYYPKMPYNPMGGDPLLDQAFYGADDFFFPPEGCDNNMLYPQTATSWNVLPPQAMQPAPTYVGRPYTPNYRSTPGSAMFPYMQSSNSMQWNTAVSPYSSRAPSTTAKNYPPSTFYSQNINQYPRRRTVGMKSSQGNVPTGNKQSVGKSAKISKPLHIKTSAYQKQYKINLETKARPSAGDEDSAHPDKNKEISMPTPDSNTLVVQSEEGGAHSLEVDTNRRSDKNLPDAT
row,Sequence,PBM E-score
1,GTCTCTCA,-0.184
2,AGCAAACC,0.194
3,CTTCACCC,0.0896
4,AGGAAACA,0.19
5,TCCCGCCA,0.101
6,ACGTTTTA,0.295
7,ACTTTAAT,0.263
8,TAAAAAAA,0.313
9,ACCTATGA,-0.21
10,GTTTCACA,0.447
11,ACGAGCCT,-0.0238
12,AATTTAAA,0.269
13,ACCCGCGG,0.176
14,CCCTGAAA,0.181
15,TATATAAA,0.267
16,CTATCAAA,0.186
17,CAAACGCG,0.292
18,TAGAAAAA,0.0605
19,GTGATACA,0.195
20,CGGGACTA,-0.0932
21,ACAGAAGG,-0.173
22,TCTTCTCA,0.019
23,ATAACGAA,0.0476
24,GGTATACA,-0.0232
25,AGCCCCTC,-0.00471

row,Sequence,PBM E-score
1,ACAACTGG,-0.0989
2,AGGTGAAA,0.235
3,CTATATAA,0.174
4,AACAAACC,0.116
5,AAAAGTGG,0.139
6,GAAACCGC,0.351
7,AACGTTTC,0.328
8,AAAATTAT,0.337
9,AAGCCGGC,0.0834
10,CTGAAAAA,0.0763
11,CCTCTTGC,0.0254
12,TGGAAAAA,0.302
13,ATGAAAAG,-0.0787
14,TCACAGGA,0.122
15,AAAAAGCC,0.229
16,TACCAGCA,-0.0129
17,TATGGGAA,0.0435
18,AAAATAAA,0.286
19,CGTATACA,0.306
20,ACTGAGCA,-0.119
21,TGGGCCAA,-0.177
22,AAAAATAA,0.229
23,ATATCAAA,0.3
24,CTCCCCGC,0.386
25,GTTCAGTA,-0.0836

row,Sequence,PBM E-score
1,CTTTATAA,0.153
2,CATTTAAG,-0.0794
3,GTGAACGA,0.047
4,AATGTTAT,0.265
5,AGGAGCAA,-0.108
6,CTGATCAC,-0.0885
7,CAATATAA,0.316
8,CACGAAAA,0.243
9,AGGCGGGA,0.0721
10,GGAGGGAA,-0.0917
11,CATGAAAA,0.237
12,CGATTCGC,0.0897
13,TTAAAGAA,0.251
14,CACCATAG,-0.041
15,CCGTTAAG,-0.177
16,GCTCGCCA,-0.0532
17,CATAAAAC,0.28
18,TACAAACA,0.21
19,CGAGGACA,-0.0668
20,TAATCGAA,0.185
21,ACGTCTAC,-0.118
22,AAAGTCAA,0.189
23,ATTCTGAC,0.0839
24,GGTTCATA,-0.0487
25,CAAATCGA,0.0344

row,Sequence,PBM E-score
1,ACACATCC,-0.0267
2,GTGGAGGA,-0.0464
3,CAAAATAA,0.33
4,ACGCTGCC,-0.108
5,GGAATGGA,0.0113
6,ACTAAAAT,0.27
7,TGATTAAA,0.158
8,CATCCCAA,0.0892
9,ATAAAAGG,0.0863
10,GAAAAACA,0.21
11,GACTGCCA,0.107
12,GCGTTCTA,-0.0704
13,TCACTTAA,0.191
14,CACTTCGC,0.0953
15,CTTTAGCC,-0.029
16,CCGCGGCC,0.174
17,GGAAAATA,0.255
18,GTATGAGA,-0.0324
19,AAAACGCT,0.0239
20,AAATAATT,0.294
21,GAACATAA,0.148
22,ACCGTTTC,0.3
23,AAATTTGC,0.0182
24,ATTTAATG,0.272
25,GTATTTCA,0.1

row,Sequence,PBM E-score
1,CCGTTGCC,-0.253
2,GTCTAACA,-0.0889
3,CGTATCAA,0.088
4,CCTGAAAC,0.487
5,GATCGTGC,0.0893
6,ACCTGCAA,-0.0499
7,ATGATACC,0.0159
8,GGTGGGTA,0.0601
9,AATATGAA,0.269
10,CGTGTGAC,-0.0425
11,AAACATAA,0.306
12,AAAAAAAG,0.294
13,TAACGCGA,0.0877
14,ATCCCCTG,-0.157
15,CACCGTGC,0.131
16,CACGGGCG,0.00735
17,AGTGTAGG,0.00693
18,AGGTTTTC,0.241
19,TACTGAAA,0.358
20,ATGAAAGA,0.184
21,TAATGAAA,0.155
22,ATCATAAA,0.0612
23,ATTCGAAT,0.268
24,AGAAACAA,0.26
25,GCGTTTCA,0.476

row,Sequence,PBM E-score
1,ACGTTTCC,-0.0394
2,AATAATAA,0.308
3,ATGTTCTC,-0.124
4,ACGTTTGG,0.127
5,AACTTATT,0.333
6,AACTGTAA,0.328
7,TAAACTTA,0.168
8,AAACAAGC,0.202
9,GTTTTAAA,0.378
10,GTAGATCA,0.023
11,CGAACGCG,0.0317
12,CATGGAAA,0.098
13,ATTAAAAA,0.295
14,GAAACGTC,0.303
15,CAACTGAA,0.201
16,GACATTTA,-0.0124
17,GCACAAAA,0.165
18,TTCTGAAA,0.365
19,ATCCTCAA,0.00575
20,CATAAATA,0.268
21,AAACAACT,0.174
22,AAGTTACG,0.0247
23,ACTCGAAT,-0.144
24,ACAGGTCT,-0.267
25,ATAACAGA,0.115

row,Sequence,PBM E-score
1,TATGATAA,0.131
2,CTCGTTTC,0.242
3,ATTTCAGA,0.00371
4,GGGAAAAA,0.272
5,AAATTGTT,0.186
6,AGGGTGGA,-0.218
7,AAACATTC,0.12
8,TCGTGAAA,0.177
9,CATGGATC,-0.0524
10,GCCCACAC,0.0974
11,ACAATGGC,0.0105
12,AAGATCAC,-0.0426
13,ATCGCACA,0.0146
14,GTTTTACA,0.296
15,ATTTAATC,0.209
16,TTTGAAAA,0.309
17,GAAACACA,0.408
18,ACATCTGA,-0.24
19,AACAGAAG,-0.0718
20,TTACCAAA,0.263
21,AAACAATT,0.112
22,AAGCCTTG,-0.00117
23,CAGTGTGC,-0.187
24,GAGTGAAA,0.204
25,CTGAAAGA,0.00814

row,Sequence,PBM E-score
1,CTATCGCA,-0.0857
2,ATAGACGC,0.0365
3,CTGTAACC,0.183
4,AGGTAGCC,-0.26
5,GTTTTGAA,0.189
6,CGATAAAA,0.171
7,ATTGTAGC,0.0213
8,CAGTGAAA,0.197
9,AGGATTGC,-0.025
10,CATAAGGC,-0.0753
11,TTAAAAAA,0.294
12,GTACCTCA,-0.173
13,GAAACCCA,0.246
14,GCTTGACA,0.0364
15,TGTACTAA,0.053
16,AAAAACAT,0.241
17,GACTACTC,-0.0788
18,AAAATAAC,0.2
19,AGGAAACC,-0.0955
20,AGGCCATA,-0.245
21,TCCGATCA,0.0466
22,CTGGTCGC,0.0843
23,CTTTGAGA,0.114
24,ACAGCTCG,-0.157
25,CGAAACGA,0.205

row,Sequence,PBM E-score
1,AAAACCTT,0.142
2,CTGTACTC,-0.247
3,CATGGTTC,0.19
4,AGCGGCTC,-0.0004
5,ACGCTTGG,-0.293
6,GCGGGGGA,-0.143
7,GCCGAAAC,0.178
8,CAACAGTG,0.104
9,TCAACTCA,0.0748
10,ACCCGACA,0.0405
11,AAGCGGTA,0.0316
12,TATTAAGA,0.0777
13,CTGAAGGA,-0.0367
14,ATTGAAAC,0.398
15,CGAATGAA,0.084
16,ATATTATC,0.181
17,AAAAACAA,0.251
18,GCCAGGTA,-0.127
19,AAGCGAGA,0.108
